Compounds without any hit were thinned out: in the full panel of roughly 83,000, 20% have a hit.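 The endpoint reported here, percent growth, reads 100 for growth as untreated, 0 for no net growth and -100 for all cells dead.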 Active and inactive are the calls of the source. How the source made its calls: active means growth percent below 10; inactive means the rest.
Tested on: TK-10 renal
Experiment: NCI-60 one-dose screen, 48 h (100 = growth as untreated, 0 = no growth, -100 = all killed)
Settings: 10 µM unless noted

| Structure (SMILES) | growth |
| --- | --- |
| Cn1cc(-c2cc3nc(-c4cn(C)c5ncccc45)cc(N)n3n2)c2cc(Cl)ccc21 | -83.2% (active) |
| CC12CC[C@@H]3[C@]4(C)COC(c5c(F)cccc5F)O[C@@H]4CC[C@@]3(C)[C@@H]1CC(C1=CCOC1=O)O2 (stereo partly drawn) | 93.5% (inactive) |
| Cc1nc(Nc2ncc(C(=O)Nc3c(C)cccc3Cl)s2)cc(N2CCN(CCCNC(=O)COc3ccc(C4CCC(=O)NC4=O)cc3)CC2)n1 (stereo not drawn) | -7.44% (active) |
| Cn1cc(NC(=O)c2cc(NC(=O)c3ccc(/C=C/c4ccccc4)cc3)cn2C)cc1C(=O)NCCCN1CCOCC1 | 87.9% (inactive) |
| Cc1ccccc1[C@H]1C(C(=O)c2ccc(Cl)cc2)C2(N[C@@H]1c1ccccc1)C(=O)Nc1ccc(Br)cc12 (stereo partly drawn) | 41.6% (inactive) |
| Brc1ccc(N/N=C/c2c[nH]c3ccc(Br)cc23)nc1 | -16.8% (active) |
| C=C1CCC2C3(C)COC(c4ccccc4)OC3CCC2(C)C1CC(Sc1ccccc1)C1=CCOC1=O (stereo not drawn) | 106% (inactive) |
| Clc1cccc(N/N=C/c2c[nH]c3ccc(Br)cc23)n1 | 63.9% (inactive) |
| COc1c(F)ccc(C(=O)Nc2ccc3nc(NC(=O)C4CCCN(S(=O)(=O)c5cccc(C(F)(F)F)c5)C4)sc3c2)c1F (stereo not drawn) | 102% (inactive) |
| O=c1oc2ccc(Br)cc2cc1C1=CSc2nc3sc4c(c3c(=O)n2N=C1)CCCC4 | 175% (inactive) |
| CC(=O)/C=C/c1cccc2c1C(=O)NC(C)(c1cc3cc(Br)ccc3oc1=O)N2 (stereo not drawn) | 58.6% (inactive) |
| O=c1[nH]c(=O)c2c(-c3cc4ccccc4oc3=O)ccnc2[nH]1 | 105% (inactive) |
| O=C(/C=C/Nc1ccc2oc(=O)ccc2c1)c1cc2cc(Br)ccc2oc1=O | 124% (inactive) |
| CC1(c2cc3cc(Cl)ccc3oc2=O)NC(=O)c2c(/C=C/C(=O)OC3CC4CCC3(C)C4(C)C)cccc2N1 (stereo not drawn) | 79.3% (inactive) |
| COc1ccc(-c2ccnc(SCc3cc4ccccc4[nH]c3=O)n2)cc1OC | 22.9% (inactive) |
| CC12CC[C@@H]3[C@]4(C)COC(c5cn[nH]c5-c5cccc(Br)c5)O[C@@H]4CC[C@@]3(C)[C@@H]1CC(C1=CCOC1=O)O2 (stereo partly drawn) | 58.6% (inactive) |
| O=C(c1ccc(OCCN2CCOCC2)cc1)C1[C@H](c2ccc(Cl)cc2)[C@@H](c2ccccc2)NC12C(=O)Nc1ccc(Br)cc12 (stereo partly drawn) | 40.2% (inactive) |
| COc1ccc2c(c1)c(/C=N/Nc1ccc3ccccc3n1)cn2C | 43.4% (inactive) |
| CN(C)CCOc1ccc(C(=O)C2[C@H](c3ccc(Cl)cc3)[C@@H](c3ccccc3)NC23C(=O)Nc2ccc(Br)cc23)cc1 (stereo partly drawn) | 90.2% (inactive) |

| Structure (SMILES) | growth |
| --- | --- |
| O=c1[nH]c2ccc(Cl)cc2cc1CSc1nccc(-c2ccc(Cl)cc2)n1 | 88.2% (inactive) |
| COc1cccc(/C=C/c2nc3ccccc3c(=O)n2CC(=O)Nc2ccc(Cl)cc2)c1 | 32.2% (inactive) |
| CCCSc1nc(Nc2ccc(S(N)(=O)=O)cc2)c(C#N)c(-c2cc(OC)c(OC)c(OC)c2)n1 | 50.4% (inactive) |
| CC(/C=C1\SC(=S)N(CCCC(=O)NC(CC(C)C)C(=O)O)C1=O)=C\c1ccccc1 (stereo not drawn) | 131% (inactive) |
| COc1ccc(/C=C/c2nc3ccccc3c(=O)n2CC(=O)Nc2ccc(Cl)cc2)cc1 | 116% (inactive) |
| Cn1cc(-c2cc3nc(-c4cn(C)c5ncc(Br)cc45)cc(N)n3n2)c2cc(Cl)ccc21 | -94.9% (active) |
| Cn1cc(-c2cc(N)n3nc(-c4cn(C)c5ncccc45)cc3n2)c2cccnc21 | 86% (inactive) |
| Cc1ccc([C@H]2C(C(=O)c3ccc(Cl)cc3)C3(N[C@@H]2c2ccccc2)C(=O)Nc2ccc(Cl)cc23)cc1 (stereo partly drawn) | 65.7% (inactive) |
| O=C(Cn1c(/C=C/c2ccccc2)nc2ccccc2c1=O)Nc1ccc(Cl)cc1 | -12% (active) |
| CC12CC[C@@H]3[C@]4(C)COC(c5cn[nH]c5-c5cccc(Cl)c5)O[C@@H]4CC[C@@]3(C)[C@@H]1CC(C1=CCOC1=O)O2 (stereo partly drawn) | 45.9% (inactive) |
| CCCCSc1nc(Nc2ccc(S(N)(=O)=O)cc2)c(C#N)c(-c2cc(OC)c(OC)c(OC)c2)n1 | 82.2% (inactive) |
| CCOC(=O)/C=C/c1cccc2c1C(=O)NC(C)(c1cc3cc(Cl)ccc3oc1=O)N2 (stereo not drawn) | 46.2% (inactive) |
| O=C(c1ccc(OCCN2CCOCC2)cc1)C1[C@H](c2ccc(Cl)cc2)[C@@H](c2ccccc2)NC12C(=O)Nc1ccc(Cl)cc12 (stereo partly drawn) | 49.7% (inactive) |
| CC(C)c1sc(NC(=O)c2cc(NC(=O)c3cc(NC(=O)c4nccn4C)cn3C)cn2C)nc1C(=O)NCCCN(C)C | 97.9% (inactive) |
| COc1c(F)ccc(C(=O)Nc2ccc3nc(NC(=O)C4CCCN(S(=O)(=O)c5ccc(Cl)cc5)C4)sc3c2)c1F (stereo not drawn) | 103% (inactive) |
| O=C(N1c2ccccc2Sc2ccccc21)n1ccc2cccnc21 | 90.7% (inactive) |
| Cn1cc(-c2cc(N)n3nc(-c4cn(C)c5ncc(Br)cc45)cc3n2)c2cc(Br)cnc21 | -10.2% (active) |
| CC1=C(C#N)C2=NNCC(c3ccccc3)=NN2C(c2ccccc2)=C1 | 103% (inactive) |
| C=C1CC[C@@H]2[C@]3(C)COC(c4cn[nH]c4-c4ccc(F)cc4)O[C@@H]3CC[C@@]2(C)[C@@H]1C/C=C1/C(=O)OCC1O (stereo partly drawn) | -19.1% (active) |

Reference: PubChem BioAssay (NCI)
